According to PubChem BioAssay (EPA / NIEHS):
The source made the active and inactive calls. How the source made its calls: active means hit-call score of the fitted dose curve at least 0.9, where 1 is the maximum; inactive means score below 0.9.

Test: CCTE_Padilla_ZF_Score.Craniofacial: CCTE's 144 Hour Post-fertilization zebrafish Assay Score for Craniofacial Malformation, Padilla Lab (AID 2284405)
Method: CCTE_Padilla_ZF_Phenotype_Score is a whole embryo, multiplexed assay using zebrafish ova exposed for 144 hours post fertilization on a 96-well plate.CCTE_Padilla_ZF_Score.Craniofacial is one of one assay component(s) measured or calculated from the CCTE_Padilla_ZF_Phenotype_Score assay. It is designed to make measurements of zebrafish development as detected with brightfield microscopy of developing zebrafish embryos.Data from the assay component CCTE_Padilla_ZF_Score.Craniofacial was analyzed into 1 assay endpoints. This assay endpoint, CCTE_Padilla_ZF_Score.Craniofacial, was analyzed in the positive analysis fitting direction relative to DMSO as the negative control and baseline of activity. Using a type of viability reporter, gain-of-signal activity can be used to understand changes in developmentals as they relate to the whole embryo. To generalize the intended target to other relatable targets, this assay endpoint is annotated to the zebrafish development intended target family, where the subfamily is craniofacial morphogenesis.
Zebrafish husbandry: Wild type adult zebrafish (Danio rerio; undefined outbred stock obtained from Aquatic Research Organisms, Hampton, NH, 03842) were housed in an AAALAC-approved animal facility at 28C with a 14:10 h light: dark cycle (lights on at 08:30 h). Adult fish (2-3 females per male; density = 15-20 adults per tank) were kept in one of several 9-liter (L) flow-through colony tanks (Aquaneering Inc., San Diego, CA). All adults in a colony tank were placed in a 2 L (static) breeding tank (Aquatic Habitats, Apopka, FL) one hour prior to light onset. Typically, adults from two to three colony tanks were mated on the same day. Two hours after light onset the adults were returned to the colony tank. All embryos were gathered from each breeder tank, pooled, and placed in a 28C water bath for 2 h, followed by two washes with 0.06% bleach (v/v) in 10% Hanks' Balanced Salt Solution (13.7 mM NaCl 0.54 mM KCl, 25 uM Na2HPO4, 130 uM CaCl2 100 um MgSO4 and 420 um NaHCO3,), hereafter referred to as Hanks' solution, for 5 min in order to remove any residual bacteria or fungi. Immediately following washing, the embryos were examined, and healthy embryos were separated from dead or unfertilized eggs and moved into fresh Hanks'. Chemical exposures: Zebrafish embryos were exposed in 96-well plates. Between 6- and 8-hours post fertilization (hpf), healthy embryos (with chorions) were transferred, one embryo per well, into 96 well (0.5 mL) microtiter plates (Cell Culture-Treated, Flat-Bottom Microplate 96 well [Corning Costar, Kennebunk, ME; Cat 09-761-145]) filled with 200 uL of Hanks' solution. A random number generator was used to assign the order in which the rows of embryos were plated in 96 well plates each week. After plating, the embryos were dosed with 0.8 uL of the chemical dosing solution then immediately sealed with AlumaSeal II (Excel Scientific Inc, Victorville, CA) to prevent volatilization of the chemicals, and then placed in a leakproof secondary container. These containers were placed in an incubator maintained on a 14:10 h light: dark cycle at 26C for rearing. On 5 dpf, live larvae were gently moved out of the plate with test chemicals and into a new 96 well mesh plate (Millipore Corp., Bedford, MA) with just the Hanks' solution. Once within the mesh well plate, the animals were rinsed with 400 uL of fresh Hanks' three times, and then the plates were covered with a non-adhesive material (Microseal A, BioRad, Hercules, CA), plate lid added, and then plate sides wrapped in Parafilm (PM992, Bermis Company, Neenah, WI), and returned to the incubator. […]

Compound | outcome | AC50
FC(F)(F)C(F)(F)C(F)(F)C(F)(F)C(F)(F)CCI | inactive | –
FC(F)(F)C(F)(F)C(F)(F)C(F)(F)C(F)(F)C(F)(F)C(F)(F)Br | inactive | –
FC(F)(F)C(F)(F)C(F)(F)C(F)(F)C(F)(F)C(F)(F)CC1CO1 (stereo not given) | inactive | –
FC(F)(F)C(F)(F)C(F)(F)C(F)(F)C(F)(F)C(F)(F)CCS | inactive | –
O=S(=O)(O)C(F)(F)C(F)(F)C(F)(F)C(F)(F)C(F)(F)C(F)(F)C(F)(F)F | – | 65.3 µM (active)
O=C(O)C(F)(OC(F)(F)C(F)(OC(F)(F)C(F)(F)C(F)(F)F)C(F)(F)F)C(F)(F)F (stereo not given) | inactive | –
O=C(O)C=C(C(F)(F)F)C(F)(F)F | inactive | –
OCC(F)(F)C(F)(F)C(F)(F)F | inactive | –
FC(F)(Br)C(F)(F)C(F)(F)C(F)(F)C(F)(F)C(F)(F)Br | inactive | –
NC(=O)C(F)(F)C(F)(F)C(F)(F)C(F)(F)F | inactive | –
C=CC(=O)OCC(F)(F)C(F)(F)C(F)(F)C(F)(F)COC(=O)C=C | inactive | –
FC(F)(F)C(F)(F)C(F)(F)C(F)(F)C(F)(F)C(F)(F)C(F)(F)C(F)(F)F | inactive | –
O=C(CC(=O)C(F)(F)C(F)(F)F)C(F)(F)F | inactive | –
O=S(=O)(OCC(F)F)C(F)(F)F | inactive | –
C=C(C)C(=O)OCCC(F)(F)C(F)(F)C(F)(F)C(F)(F)C(F)(C(F)(F)F)C(F)(F)F | inactive | –
O=C(O)C(F)(F)C(F)(F)C(F)(F)C(F)(F)C(F)(F)C(F)(F)C(F)(F)C(F)(F)C(F)(F)C(F)F | inactive | –
CC(C)(C)C(=O)CC(=O)C(F)(F)C(F)(F)C(F)(F)F | – | 30.3 µM (active)
Cc1ccc(S(=O)(=O)OCC(F)(F)C(F)(F)C(F)(F)C(F)(F)C(F)(F)C(F)F)cc1 | inactive | –
FC(F)(F)C(F)(F)C(F)(F)CI | inactive | –
CCO[Si](CCC(F)(F)C(F)(F)C(F)(F)C(F)(F)C(F)(F)C(F)(F)F)(OCC)OCC | inactive | –

Compound | outcome | AC50
OCC(F)(F)C(F)(F)C(F)(F)C(F)(F)C(F)(F)C(F)F | inactive | –
O=C(Cl)C(F)(F)C(F)(F)C(F)(F)C(F)(F)C(F)(F)C(F)(F)C(F)(F)C(F)(F)F | inactive | –
OCCCC(F)(F)C(F)(F)C(F)(F)C(F)(F)C(F)(F)C(F)(F)C(F)(F)F | inactive | –
FC(F)(F)C(F)(F)C(F)(F)C(F)(F)C(F)(F)C(F)(F)C(F)(F)C(F)(F)CCS | inactive | –
C=C(C)C(=O)OCC(F)(F)C(F)(F)C(F)(F)F | inactive | –
O=C(O)C(F)(F)C(F)(F)OC(F)(F)F | inactive | –
CCCCCCCCC(F)(F)C(F)(F)C(F)(F)C(F)(F)C(F)(F)C(F)(F)F | inactive | –
O=C(O)C(F)(F)C(F)(F)C(F)F | inactive | –
FC(F)(F)C(F)(F)CNCC(F)(F)C(F)(F)F | inactive | –
OCC(F)(F)C(F)(F)C(F)(F)C(F)(F)C(F)(F)C(F)(F)F | inactive | –
FC(F)(F)C(F)(F)C(F)(F)N(C(F)(F)C(F)(F)C(F)(F)F)C(F)(F)C(F)(F)C(F)(F)F | inactive | –
C=CC(=O)OCC(F)(F)C(F)(F)C(F)(F)C(F)(F)C(F)(F)C(F)(F)C(F)(F)F | inactive | –
OCC(F)(F)C(F)(F)C(F)(F)C(F)F | inactive | –
O=C(O)C(F)(OC(F)(F)C(F)(OC(F)(F)C(F)(OC(F)(F)C(F)(F)C(F)(F)F)C(F)(F)F)C(F)(F)F)C(F)(F)F (stereo not given) | inactive | –
N=C(N)C(F)(F)C(F)(F)C(F)(F)C(F)(F)C(F)(F)C(F)(F)C(F)(F)F | inactive | –
O=C(O)C(F)(F)C(F)(F)F | inactive | –
O=C(O)C(F)(F)C(F)(F)C(F)(F)C(F)(F)F | inactive | –
FC(F)(F)C(F)(F)C(F)(F)C(F)(F)CCI | inactive | –
O=C(O)C(F)(F)C(F)(F)C(F)(F)F | inactive | –
O=C(O)C(F)(F)C(F)(F)C(F)(F)C(F)(F)C(F)(F)C(F)(F)C(F)(F)C(F)(F)C(F)(F)C(F)(F)C(F)(F)C(F)(F)C(F)(F)F | inactive | –
